Laboratory results reported in PubChem BioAssay AID1159580 (chemical genetic matrix, 2015).
The whole screen tested about 5,500 compounds, of which about 2,000 (36%) were called active. Another 18% or so got no clear call; they are omitted. Cut-off read from the data, not from the text of the source: active = normalized growth mostly below about 0.91 (no sharp cut-off); inconclusive = no clear call, values can overlap the other calls; inactive = mostly above about 0.92. This is one part of the list.

Assay: chemical genetic growth profiling, strain panel (AID 1159580);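 note: tested at 20 µM; growth read once vehicle control cultures reached saturation at 30 °C; 1 = growth at the plate median or of vehicle wells; lower values mean less growth of the strain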
Conditions: S. cerevisiae deletion strains, growth OD

Measured: normalized growth

FC(F)(F)COCC(F)(F)F
inactive: locus YAL021C, strain ccr4, hits give low values 1.02 | locus YAL026C, strain drs2, hits give low values 1.04 | locus YAL030W, strain snc1, hits give low values 0.993 | locus YBL061C, strain skt5, hits give low values 1.03 | locus YBR009C, strain hhf1, hits give low values 0.998 | locus YBR023C, strain chs3, hits give low values 1.03 | locus YBR171W, strain sec66, hits give low values 1.01 | locus YBR231C, strain swc5, hits give low values 1.02 | locus YBR279W, strain paf1, hits give low values 1.02 | locus YCL011C, strain gbp2, hits give low values 1.02 | locus YCL016C, strain dcc1, hits give low values 1.03 | locus YCL069W, strain vba3, hits give low values 1.03 | locus YCR088W, strain abp1, hits give low values 1.01 | locus YDL005C, strain med2, hits give low values 1.01 | locus YDL040C, strain nat1, hits give low values 1.02 | locus YDR001C, strain nth1, hits give low values 1.01 | locus YDR069C, strain doa4, hits give low values 1.02 | locus YDR137W, strain rgp1, hits give low values 1.03 | locus YDR159W, strain sac3, hits give low values 0.963 | locus YDR195W, strain ref2 0.996 | locus YDR297W, strain sur2, hits give low values 1.01 | locus YDR334W, strain swr1, hits give low values 1.01 | locus YDR335W, strain msn5, hits give low values 1.03 | locus YDR392W, strain spt3, hits give low values 0.971 | locus YEL003W, strain gim4, hits give low values 0.992 | locus YEL037C, strain rad23, hits give low values 1.01 | locus YEL061C, strain CIN8 (second series), hits give low values 1 | locus YER015W, strain faa2, hits give low values 1.02 | locus YER016W, strain bim1, hits give low values 1.03 | locus YER111C, strain swi4, hits give low values 1.01 | locus YER155C, strain BEM2 (second series), hits give low values 0.986 | locus YFR010W, strain ubp6, hits give low values 0.999 | locus YGL167C, strain pmr1, hits give low values 1.02 | locus YGL173C, strain kem1, hits give low values 1 | locus YGL227W, strain vid30, hits give low values 1.02 | locus YGL240W, strain doc1, hits give low values 0.996 | locus YGL253W, strain hxk2, hits give low values 1.03 | locus YHR013C, strain ard1, hits give low values 1.02 | locus YHR027C, strain rpn1, hits give low values 1.02 | locus YHR030C, strain SLT2, hits give low values 0.998 | locus YHR079C, strain IRE1, hits give low values 0.96 | locus YHR142W, strain chs7, hits give low values 1.03 | locus YJL092W, strain hpr5, hits give low values 1.02 | locus YJL095W, strain BCK1 (second series), hits give low values 1.03 | locus YJL095W, strain BCK1, hits give low values 1 | locus YJL115W, strain asf1, hits give low values 1.02 | locus YJL129C, strain trk1, hits give low values 1.04 | locus YJL154C, strain vps35, hits give low values 1.04 | locus YJL164C, strain tpk1, hits give low values 1.02 | locus YJL166W, strain qcr8, hits give low values 0.986 | locus YJL187C, strain SWE1, hits give low values 1.02 | locus YJR066W, strain TOR1, hits give low values 0.938 | locus YKL160W, strain elf1, hits give low values 1.01 | locus YKR026C, strain gcn3, hits give low values 1.01 | locus YKR091W, strain srl3, hits give low values 1.01 | locus YLL001W, strain dnm1, hits give low values 0.988 | locus YLL026W, hits give low values 1 | locus YLL041C, strain sdh2, hits give low values 1.02 | locus YLR027C, strain aat2, hits give low values 1.02 | locus YLR113W, strain HOG1, hits give low values 0.999 | locus YLR221C, strain rsa3, hits give low values 0.996 | locus YLR258W, strain gsy2, hits give low values 1.04 | locus YLR262C, strain YPT6 (second series), hits give low values 0.992 | locus YLR320W, strain mms22, hits give low values 0.968 | locus YLR342W, strain FKS1, hits give low values 1.03 | locus YLR357W, strain rsc2, hits give low values 1.01 | locus YLR370C, strain arc18, hits give low values 1.03 | locus YLR384C, strain iki3, hits give low values 1.02 | locus YML120C, strain ndi1, hits give low values 1 | locus YMR058W, strain fet3, hits give low values 1.04 | locus YMR125W, strain sto1, hits give low values 1.04 | locus YMR129W, hits give low values 1 | locus YMR205C, strain PFK2, hits give low values 1 | locus YMR231W, strain pep5, hits give low values 1.01 | locus YNL071W, strain lat1, hits give low values 1.03 | locus YNL183C, strain NPR1, hits give low values 0.948 | locus YNL209W, strain ssb2, hits give low values 1.03 | locus YNL248C, strain rpa49, hits give low values 1.04 | locus YNL322C, strain KRE1 (second series), hits give low values 1.02 | locus YNR049C, strain mso1, hits give low values 1.01 | locus YOR001W, strain rrp6, hits give low values 0.986 | locus YOR070C, strain gyp1, hits give low values 1.01 | locus YOR080W, strain dia2, hits give low values 1.01 | locus YOR083W, strain WHI5, hits give low values 0.981 | locus YOR106W, strain vam3, hits give low values 1.04 | locus YOR231W, strain MKK1, hits give low values 0.993 | locus YOR265W, strain rbl2, hits give low values 1.01 | locus YOR270C, strain vph1, hits give low values 1.07 | locus YOR290C, strain snf2, hits give low values 1.03 | locus YPL051W, strain arl3, hits give low values 1.03 | locus YPL078C, strain atp4, hits give low values 1.03 | locus YPL106C, strain sse1, hits give low values 0.983 | locus YPL240C, strain hsp82, hits give low values 1 | locus YPL256C, strain CLN2, hits give low values 0.948
